Measurements taken from PubChem BioAssay (Tox21).
Results filed as inconclusive are left out. The source made the active and inactive calls. Unless noted, the call rests on the fitted dose curve; in most records, active means well fitted curve in the direction sought with a large enough effect in the repeat runs; inconclusive means weak or mixed curves; inactive means no such curve, though single readings can be large; an effect the other way counts as inactive or inconclusive.

Key:
[1] = qHTS assay to identify small molecule agonists of the estrogen receptor alpha (ER-alpha) signaling pathway in the presence of an antagonist - cell viability counter screen (AID 1259386);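 further: series mostly up to about 92 µM; cells exposed to compounds for 22 h at 37 °C before the viability read; nearly all actives have a fitted effect of over 30% in size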
Outline: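 VM7Luc4E2 cells (endogenous full-length ER-alpha, 4×ERE-luciferase) were held 5 days in phenol red-free medium with 10% charcoal-stripped FBS, plated, then given 10.0nM ICI-182,780 and compounds at 15 concentrations for 22hr at 37C; viability read by CellTiter-Fluor fluorescence.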

[2] = qHTS assay to identify small molecule antagonists of the progesterone receptor (PR) signaling pathway - cell viability counter screen (AID 1346798); further: series mostly up to about 92 µM; nearly all actives have a fitted effect of over 50% in size
Outline: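 PR-UAS-bla HEK293T cells, 3,000/well in 2% charcoal-stripped FBS medium, dosed with compounds plus R5020 agonist and incubated 16 h at 37C. Viability then measured in the same wells by CellTiter-Glo luminescence after 30 min at RT.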

[3] = qHTS assay to identify small molecule agonists of the progesterone receptor (PR) signaling pathway - cell viability counter screen (AID 1346799; calls by dose curve; further: nearly all actives have a fitted effect of over 45% in size; further: potency means the concentration at half of the fitted maximal effect)
Outline: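 Counter screen in the PR-UAS-bla HEK293T wells (2% charcoal-stripped FBS, 16 h compound exposure at 37 C) after the bla read. CellTiter-Glo added, 30 min at room temperature, luminescence read as cell viability.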

[4] = qHTS assay to identify small molecule antagonists of the TGF-beta/Smad signaling pathway - cell viability counter screen (AID 1346824); further: nearly all actives have a fitted effect of over 50% in size
Outline: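 Cytotoxicity counter-screen run in the same wells as the beta-lactamase Smad reporter read: CellTiter-Glo luminescence after 30 min at room temperature. HEK 293T SBE-bla cells had 5 hr compound exposure at 37 C with TGF-beta1 (0.25 ng/mL stock).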

[5] = qHTS assay to identify small molecule agonists of the TGF-beta/Smad signaling pathway - cell viability counter screen (AID 1346829); further: top concentration of the series differs between compounds; nearly all actives have a fitted effect of over 45% in size
Outline: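 Same-well cytotoxicity: CellTiter-Glo added after the 2 hr room-temperature beta-lactamase substrate step, luminescence measured 30 min later; cells had 5 hr of compound at 37 C.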

[6] = qHTS assay to identify small molecule agonists of the TGF-beta/Smad signaling pathway (AID 1346859; active means well fitted activation curve with a large enough effect in the signal ratio in the repeat runs, not every such curve was filed as active; the % refers to the signal ratio; further: series mostly up to about 77 µM)
Outline: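 SBE-bla HEK293T cells plated overnight, then compound exposure for 5 h at 37 C. Beta-lactamase reporter read with LiveBLAzer B/G FRET substrate after 2 h at room temperature, fluorescence at 405 nm excitation, 460/530 nm emission.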

[7] = target: Thyrotropin-releasing hormone receptor (Homo sapiens) (UniProt P34981); test: qHTS assay to identify small molecule antagonists of the thyrotropin-releasing hormone receptor (TRHR) signaling pathway (AID 1346877; active means well fitted inhibition curve with a large enough effect in the repeat runs, not every such curve was filed as active; further: series mostly up to about 51 µM)
Chain of Thyrotropin-releasing hormone receptor (Homo sapiens) (P34981 whole entry, looked up): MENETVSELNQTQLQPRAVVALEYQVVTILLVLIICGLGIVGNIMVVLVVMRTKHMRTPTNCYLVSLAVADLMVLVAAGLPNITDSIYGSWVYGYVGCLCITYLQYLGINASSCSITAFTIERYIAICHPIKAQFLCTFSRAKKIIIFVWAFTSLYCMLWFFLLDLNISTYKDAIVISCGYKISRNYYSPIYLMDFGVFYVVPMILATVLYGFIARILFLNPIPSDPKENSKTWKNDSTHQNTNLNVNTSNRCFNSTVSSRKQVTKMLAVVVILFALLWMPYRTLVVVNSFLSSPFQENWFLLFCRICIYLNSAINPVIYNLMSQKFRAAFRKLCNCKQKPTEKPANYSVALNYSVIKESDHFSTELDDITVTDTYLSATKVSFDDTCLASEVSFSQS
Outline: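 TRHR-expressing HEK293 cells were seeded, cultured 18 h at 37 °C, then loaded with calcium dye for 2 h. Compounds were pre-incubated 5 min at room temperature before 1 nM TRH (final) was added, and kinetic fluorescence was recorded for 3 min.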

[8] = target: Thyrotropin-releasing hormone receptor (Homo sapiens) (UniProt P34981); test: qHTS assay to identify small molecule agonists of the thyrotropin-releasing hormone receptor (TRHR) signaling pathway (AID 1346891; calls by dose curve; further: series mostly up to about 58 µM)
Outline: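 HEK293 cells expressing TRHR plated 18 h at 37 C/5% CO2, calcium dye-loaded 2 h at 37 C, then compound added (agonist mode); kinetic calcium fluorescence read 3 min at 1 s intervals; 15 concentrations in triplicate.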

[9] = Human pregnane X receptor (PXR) small molecule agonists, qHTS cell viability counter screen (AID 1346977); further: nearly all actives have a fitted effect of over 50% in size
Outline: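 PXR-Luc HepG2 cells (2,000/well, 5% charcoal-stripped FBS) preincubated 5 hr, then exposed to compounds 24 hr at 37 C. Viability read in the same wells by CellTiter-Fluor fluorescence, reagent added at 23 hr, 1 hr incubation.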

[10] = Caspase-3/7 induction in HepG2 cells by small molecules, qHTS assay (AID 1346978); further: nearly all actives have a fitted effect of over 15% in size
Outline: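 Caspase-3/7 induction was measured by Caspase-Glo 3/7 luminescence (30 min, room temperature) after a 17 hr compound exposure of wild-type HepG2 cells seeded at 2,000 per well and pre-incubated 5 hr.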

[11] = Caspase-3/7 induction in CHO-K1 cells by small molecules, qHTS cell viability counter screen (AID 1346979); further: nearly all actives have a fitted effect of over 35% in size
Outline: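 Wild-type CHO-K1 cells (1,500/well) treated with compound after 5 h plating; after 16 h at 37C, viability read as CellTiter-Fluor fluorescence following 1 h reagent incubation, in the same wells as the caspase read.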

[12] = Caspase-3/7 induction in CHO-K1 cells by small molecules, qHTS assay (AID 1346980); further: nearly all actives have a fitted effect of over 15% in size
Outline: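 Luminescent Caspase-Glo 3/7 read (30min, room temperature) quantified apoptosis induction. Cells were wild-type CHO-K1, treated with compound for 17hr at 37 C and 5% CO2.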

[13] = Caspase-3/7 induction in HepG2 cells by small molecules, qHTS cell viability counter screen (AID 1346981); further: series mostly up to about 92 µM; nearly all actives have a fitted effect of over 30% in size
Outline: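 Wild-type HepG2 cells (2,000/well) were allowed to settle for 5 hr at 37 C, 5% CO2, then dosed with compounds in DMSO by pin transfer. After 16 hr at 37 C, CellTiter-Fluor was added and fluorescence read 1 hr later.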

[14] = target: Nuclear receptor subfamily 1 group I member 2 (Homo sapiens) (UniProt O75469); test: Human pregnane X receptor (PXR) small molecule agonists, qHTS assay (AID 1346982); further: nearly all actives have a fitted effect of over 35% in size; further: potency means the concentration at half of the fitted maximal effect
Chain of Nuclear receptor subfamily 1 group I member 2 (Homo sapiens) (O75469 whole entry, looked up): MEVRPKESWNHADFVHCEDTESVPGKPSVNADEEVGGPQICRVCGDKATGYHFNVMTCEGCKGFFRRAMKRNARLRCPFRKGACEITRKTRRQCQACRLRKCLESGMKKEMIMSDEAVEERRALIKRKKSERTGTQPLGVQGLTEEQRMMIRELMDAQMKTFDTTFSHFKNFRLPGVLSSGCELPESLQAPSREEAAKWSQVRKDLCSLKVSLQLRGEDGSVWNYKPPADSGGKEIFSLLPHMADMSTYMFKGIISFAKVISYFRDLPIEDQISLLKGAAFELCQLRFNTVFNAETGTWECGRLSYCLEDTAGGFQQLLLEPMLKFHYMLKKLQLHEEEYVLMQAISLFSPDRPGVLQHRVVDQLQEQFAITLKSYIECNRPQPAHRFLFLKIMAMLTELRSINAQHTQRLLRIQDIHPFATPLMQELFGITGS
Outline: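 PXR-Luc HepG2 cells (CYP3A4 promoter-driven luciferase) were seeded in medium with 5% charcoal-stripped FBS, left 5 hr at 37 C, then exposed to compounds in DMSO for 24 hr. Luminescence was read after ONE-Glo addition.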

[15] = target: Cytochrome P450 2D6 (Homo sapiens) (UniProt P10635); test: Cytochrome P450 Family 2 Subfamily D Member 6 (CYP2D6) small molecule antagonists: luciferase reporter qHTS assay (AID 1671196); further: nearly all actives have a fitted effect of over 50% in size; further: potency means the concentration at half of the fitted maximal effect
Chain of Cytochrome P450 2D6 (Homo sapiens) (P10635 whole entry, looked up): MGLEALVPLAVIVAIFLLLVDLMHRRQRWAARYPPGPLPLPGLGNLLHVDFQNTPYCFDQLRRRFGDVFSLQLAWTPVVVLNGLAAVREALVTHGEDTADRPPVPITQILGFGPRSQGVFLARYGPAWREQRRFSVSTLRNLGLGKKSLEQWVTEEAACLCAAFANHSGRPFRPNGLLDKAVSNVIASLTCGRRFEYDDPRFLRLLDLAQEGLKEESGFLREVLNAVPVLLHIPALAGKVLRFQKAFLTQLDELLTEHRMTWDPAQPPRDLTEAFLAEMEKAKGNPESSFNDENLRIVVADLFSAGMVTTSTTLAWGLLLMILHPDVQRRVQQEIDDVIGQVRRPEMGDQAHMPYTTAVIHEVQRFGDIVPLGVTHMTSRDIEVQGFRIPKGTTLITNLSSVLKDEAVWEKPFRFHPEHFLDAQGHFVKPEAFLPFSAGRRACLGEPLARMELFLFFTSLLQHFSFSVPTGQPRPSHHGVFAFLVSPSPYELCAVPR
Outline: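 CYP2D6 enzyme–substrate mix was held with compound for 10 min at room temperature, then NADPH regeneration solution was added and the reaction ran 1 h at room temperature. Luciferin product was detected by luminescence after 20 min with detection reagent.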

[16] = target: Nuclear receptor subfamily 1 group I member 2 (Rattus norvegicus) (UniProt Q9R1A7); test: Rat pregnane X receptor (rPXR) activation by small molecules, qHTS assay (AID 1346983); settings: rPXR luciferase reporter cells, One-Glo luminescence, 24 h; max activation: stronger effect = higher value; further: nearly all actives have a fitted effect of over 20% in size
Chain of Nuclear receptor subfamily 1 group I member 2 (Rattus norvegicus) (Q9R1A7 whole entry, looked up): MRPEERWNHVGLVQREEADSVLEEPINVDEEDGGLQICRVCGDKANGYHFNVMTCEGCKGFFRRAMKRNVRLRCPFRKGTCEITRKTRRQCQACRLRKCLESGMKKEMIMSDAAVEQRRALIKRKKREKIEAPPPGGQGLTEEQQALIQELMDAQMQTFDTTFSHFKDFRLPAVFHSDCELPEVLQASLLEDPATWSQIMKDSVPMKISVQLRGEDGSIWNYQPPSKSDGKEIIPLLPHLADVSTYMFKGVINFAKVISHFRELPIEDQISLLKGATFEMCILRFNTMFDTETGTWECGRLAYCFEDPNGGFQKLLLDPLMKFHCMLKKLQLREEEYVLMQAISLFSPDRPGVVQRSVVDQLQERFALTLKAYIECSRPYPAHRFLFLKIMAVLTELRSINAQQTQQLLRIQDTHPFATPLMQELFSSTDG
Outline: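 Luminescent readout (One-Glo luciferase, 30 min room temperature) followed 24 hr compound treatment at 37 C of rPXR cells plated 2,000 per well and preincubated 5hr; qHTS format with compounds delivered in DMSO.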

[17] = target: Nuclear receptor subfamily 1 group I member 2 (Homo sapiens) (UniProt O75469); test: CYP3A4 induction through human pregnane X receptor (PXR) by small molecules, qHTS assay (AID 1346984); further: nearly all actives have a fitted effect of over 40% in size
Outline: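 DPX-2 cells (HepG2 co-transfected with PXR and CYP3A4 promoter-luciferase) treated with compounds 24 h at 37C; luciferin-IPA CYP3A4 substrate 3uM final added for 3 h, then One-Glo; luminescence read. qHTS format.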

[18] = target: Progesterone receptor (Homo sapiens) (UniProt P06401); test: qHTS assay to identify small molecule agonists of the progesterone receptor (PR) signaling pathway (AID 1346784; calls by dose curve; further: nearly all actives have a fitted effect of over 30% in size)
Chain of Progesterone receptor (Homo sapiens) (P06401 whole entry, looked up): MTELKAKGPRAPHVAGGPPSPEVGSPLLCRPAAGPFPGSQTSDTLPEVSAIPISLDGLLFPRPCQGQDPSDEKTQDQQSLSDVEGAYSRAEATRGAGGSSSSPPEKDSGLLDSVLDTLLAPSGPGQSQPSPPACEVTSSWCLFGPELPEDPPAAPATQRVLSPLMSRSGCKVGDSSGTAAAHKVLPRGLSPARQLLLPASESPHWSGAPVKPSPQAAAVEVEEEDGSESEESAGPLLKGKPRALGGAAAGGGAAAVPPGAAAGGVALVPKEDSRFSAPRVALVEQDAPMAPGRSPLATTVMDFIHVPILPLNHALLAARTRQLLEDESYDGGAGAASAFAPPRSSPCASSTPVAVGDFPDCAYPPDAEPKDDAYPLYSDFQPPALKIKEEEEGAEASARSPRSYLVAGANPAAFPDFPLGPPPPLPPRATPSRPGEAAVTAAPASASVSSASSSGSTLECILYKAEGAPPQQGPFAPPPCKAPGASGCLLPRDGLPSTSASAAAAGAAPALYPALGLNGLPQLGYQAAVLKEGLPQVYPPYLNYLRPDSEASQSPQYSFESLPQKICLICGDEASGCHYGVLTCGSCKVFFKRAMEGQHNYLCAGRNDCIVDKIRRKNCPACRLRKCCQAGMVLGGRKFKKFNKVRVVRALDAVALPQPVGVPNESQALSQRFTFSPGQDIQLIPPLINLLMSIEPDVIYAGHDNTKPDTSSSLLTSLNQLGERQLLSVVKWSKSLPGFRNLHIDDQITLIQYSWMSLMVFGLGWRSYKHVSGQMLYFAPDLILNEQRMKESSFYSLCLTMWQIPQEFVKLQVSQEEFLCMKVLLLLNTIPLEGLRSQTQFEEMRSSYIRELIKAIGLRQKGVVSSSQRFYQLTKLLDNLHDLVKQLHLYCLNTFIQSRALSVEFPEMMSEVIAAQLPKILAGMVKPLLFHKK
Outline: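 PR-UAS-bla HEK 293T cells (beta-lactamase reporter under UAS) in 2% charcoal-stripped FBS, dosed with 23 nL compound after 6 hr, incubated 16hr at 37C. LiveBLAzer B/G FRET substrate added, fluorescence read after 2 hours.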

[19] = target: Progesterone receptor (Homo sapiens) (UniProt P06401); test: qHTS assay to identify small molecule antagonists of the progesterone receptor (PR) signaling pathway (AID 1346795; active means well fitted inhibition curve with a large enough effect in the signal ratio in the repeat runs, not every such curve was filed as active; the % refers to the signal ratio)
Outline: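 PR-UAS-bla HEK293T cells with beta-lactamase reporter under UAS control, in 2% charcoal-stripped FBS, treated with compounds plus 1 nM promegestone (R5020, final) for 16 hr at 37C. Read-out: FRET beta-lactamase substrate fluorescence after 2 hr at room temperature.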
On the % scale 0 is the no-effect control and ±100 the full control effect.

CN(C)CCCNCCCN
inactive: Potency [1] | Potency [2] | Potency [3] | Potency [4] | Potency [5] | outcome [6] | outcome [7] | Potency [8] | Potency [9] | outcome [10] | Potency [11] | Potency [12] | Potency [13] | Potency [14]
active: Potency [15] 70.7 µM

CCN(CC)CCOC(=O)C1(c2ccccc2)CCCC1
active: Potency [15] 1.38 µM
inactive: Potency [1] | Potency [2] | Potency [4] | Potency [5] | outcome [6] | outcome [7] | Potency [8] | Potency [9] | outcome [10] | Potency [11] | Potency [12] | Potency [13] | max activation [16] 1.06% | Potency [17]

O=C(O)/C=C/c1cnc[nH]1
inactive: outcome [18] | Potency [19] | Potency [2] | Potency [3] | Potency [4] | Potency [5] | outcome [6] | outcome [7] | Potency [8] | Potency [9] | outcome [10] | Potency [11] | Potency [12] | Potency [13] | Potency [14]

O=C(NN1CCCC1)NS(=O)(=O)c1ccc(Cl)cc1
inactive: outcome [18] | Potency [19] | Potency [2] | Potency [4] | Potency [5] | outcome [6] | outcome [7] | Potency [8] | outcome [10] | Potency [11] | Potency [12] | Potency [13] | Potency [14] | Potency [15]

C1CCC2OC2C1 (stereo unspecified)
inactive: outcome [18] | Potency [19] | Potency [4] | Potency [5] | outcome [6] | outcome [7] | Potency [8] | Potency [9] | outcome [10] | Potency [11] | Potency [12] | Potency [13] | Potency [14] | Potency [15]

O=C=NC1CCC(CC2CCC(N=C=O)CC2)CC1 (stereo unspecified)
inactive: outcome [18] | Potency [19] | Potency [4] | Potency [5] | outcome [6] | Potency [8] | outcome [10] | Potency [11] | Potency [12] | Potency [13]
active: Potency [3] 8.63 µM | Potency [15] 35.6 µM

C1=Cc2ccccc2C1
inactive: Potency [1] | Potency [3] | Potency [4] | Potency [5] | outcome [6] | outcome [7] | Potency [8] | Potency [9] | outcome [10] | Potency [11] | Potency [13] | Potency [14]

O=C(Cl)c1ccc([N+](=O)[O-])cc1
inactive: Potency [1] | Potency [3] | Potency [4] | Potency [5] | outcome [6] | outcome [7] | Potency [8] | outcome [10] | Potency [11]
active: Potency [14] 5.35 µM

CC(=O)OCCc1ccccc1
inactive: outcome [18] | Potency [19] | Potency [2] | Potency [3] | Potency [4] | Potency [5] | Potency [8] | Potency [9] | outcome [10] | Potency [11] | Potency [12] | Potency [13] | Potency [14] | Potency [15]
